HEK cytotox = Cytotoxic Profiling in HEK 293 Cell Line of Diverse Libraries Using Quantitative High-Throughput Screening; HEK 293 viability, ATP luminescence (CellTiter-Glo), 48-72 h; actives 6.6% (n = 94,000); Potency, µM (top dose mostly 115 µM), for the others: at the top dose activity change, negative = cytotoxicity, hits mostly inhibitors; note: nearly all actives have a fitted effect of over 60% in size
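250 HEK 293 cells/well; compound by pintool; incubated 48 or 72 hr at 37 degree Celsius; CellTiter-Glo added, 10 min RT, luminescence imaged.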
NIH3T3 tox = Cytotoxic Profiling in NIH 3T3 Cell Line of Diverse Libraries Using Quantitative High-Throughput Screening; actives 4.3% (n = 94,000); Potency, µM (series often up to 96.7 µM), for inactives: at the highest dose activity change, negative = cytotoxicity, actives largely listed as inhibitors; NIH 3T3 viability, CellTiter-Glo ATP luminescence, 48-72 h; note: nearly all actives have a fitted effect of over 55% in size
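Luminescent ATP readout (CellTiter-Glo, 10 min RT) after 48 or 72 hr compound exposure of NIH 3T3 cells seeded at 400 cells/well in 1536-well format; quantitative HTS.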
hNpr1 antagonist = Natriuretic polypeptide receptor (hNpr1) antagonism - Primary qHTS; Atrial natriuretic peptide receptor 1 (Homo sapiens), P16066; HEK293 hNpr1 GloSensor cGMP, ANP-stimulated luminescence; Potency, µM (titrated, usually from 46.3 µM), inactives show at the top dose activity change, negative = inhibition, usual class: inhibitors; actives 1.6% (n = 76,000); AID 1347048, 2019; calls by dose curve; note: nearly all actives have a fitted effect of over 60% in size
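Compound pre-incubated 30 min at room temperature on GloSensor-loaded HEK293 cells stably carrying hNpr1 and the pGS-40F cGMP biosensor. Stimulation uses hNppA at 0.1 nM final; luminescence is taken at baseline and 20 min post-agonist.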
FLuc inh = Firefly luciferase inhibition profiling of diverse chemical library using quantitative high-throughput screening; actives 2.5% (n = 76,000); purified P. pyralis luciferase, luminescence, biochemical; Potency, µM (doses to about 115 µM), most hits filed as inhibitors; Luciferin 4-monooxygenase (Photinus pyralis), P08659; note: nearly all actives have a fitted effect of over 65% in size
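Purified P. pyralis luciferase (10nM final) in 50mM Tris acetate pH 7.5, 10mM Mg acetate, 0.01% Tween-20, 0.05% BSA with 10uM D-luciferin and 10uM ATP. Compounds titrated qHTS. Luminescence imaged on CCD.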
GPT2 inhibitor = Primary qHTS assay for inhibitors of Glutamate pyruvate transaminase 2 (GPT2); Recombinant GPT2, coupled pyruvate oxidase/HRP Amplex Red fluorescence; actives 0.25% (n = 100,000); Potency, µM (doses to about 57.7 µM), inactives show at the highest dose activity change, negative = inhibition, actives largely listed as inhibitors; note: nearly all actives have a fitted effect of over 60% in size
Target sequence (Q8TD30 whole entry, looked up): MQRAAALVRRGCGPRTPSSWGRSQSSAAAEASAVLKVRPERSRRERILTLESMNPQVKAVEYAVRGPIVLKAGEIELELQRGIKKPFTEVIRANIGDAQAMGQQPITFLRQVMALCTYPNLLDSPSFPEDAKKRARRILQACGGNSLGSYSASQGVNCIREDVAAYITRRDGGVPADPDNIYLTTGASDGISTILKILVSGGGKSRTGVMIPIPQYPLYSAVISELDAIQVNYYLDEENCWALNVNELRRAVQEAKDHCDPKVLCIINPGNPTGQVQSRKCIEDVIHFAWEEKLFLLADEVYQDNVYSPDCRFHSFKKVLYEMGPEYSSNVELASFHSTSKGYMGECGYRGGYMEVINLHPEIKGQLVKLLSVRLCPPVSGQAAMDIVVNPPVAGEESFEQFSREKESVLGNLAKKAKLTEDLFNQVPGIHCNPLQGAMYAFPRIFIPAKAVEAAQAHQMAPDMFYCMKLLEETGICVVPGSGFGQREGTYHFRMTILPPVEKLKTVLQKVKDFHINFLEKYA
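Recombinant GPT2 (10ng/uL) with 250uM a-KG and 2mM L-alanine, 30 min at room temperature, in HEPES pH 7.5 buffer. Pyruvate detected by pyruvate oxidase/HRP/Amplex Red fluorescence after 30 min in the dark; AOA (50uM) as positive control.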
* marks the source's active call; other numbers are inactive results; i = inactive; ? = inconclusive; / = no result shown; [ ] = dose if it differs, or a comment. Rows were chosen to be rich in hits. Some 10% of all compounds tested hit in one or more screens of this group. Unless noted, calls come from the whole dose curve; as a rule, active = well fitted curve in the direction sought with a large enough effect; inconclusive = small, poorly fitted or top-dose-only effect, or another doubt; inactive = no such curve, though single readings can be large; an effect the other way counts as inactive or inconclusive. % is set by controls: 0 for no effect and ±100 for the full control effect; potency is the fitted concentration of half-maximal effect.

SMILES	HEK cytotox	NIH3T3 tox	hNpr1 antagonist	FLuc inh	GPT2 inhibitor
COc1ccc(C(=O)Nc2ccc3c(c2)CN(Cc2cc(F)cc(F)c2)C(=O)C(C)O3)cc1 (centres undefined)	?	?	-22%	i	i
CCOc1ccc(C(=O)NC2CCCN(c3cc(-c4ccccc4)[nH]n3)C2)cc1OCC (centres undefined)	32µM*	?	-9%	i	-6%
Cc1ccc2nc3n(c2c1)[C@@H](CNCc1ccccc1)COC3	?	?	?	i	i
Cc1cc(C)cc(-c2ccccc2CN)c1	112µM*	?	/	/	-1%[88.5 µM]
Cc1nn(-c2ccccc2)c2c1C(C1CC1)N(C1CCCN(C(=O)c3ccccc3)C1)C2=O (centres undefined)	?	-34%	/	/	/
O=C(NCC(=O)N1CCC(c2ccccc2)CC1)c1cccc(-c2ccsc2)c1	35µM*	?	/	/	-5%
O=[S+]([O-])(NC1CCN(Cc2cccc(-c3cccs3)c2)CC1)c1ccccc1	45µM*	40µM*	/	/	-14%
COc1cccc(CN2CCCC(c3nc(CCOc4cccc(C)c4)no3)C2)c1 (centres undefined)	?	?	-30%	i	i
COCCNC(=O)[C@H]1C[C@H](Oc2ccccc2)CN1CC1CC1	-1%	-4%	4%	i	i
CCCCc1ccc(-n2cc(CN3CCN(C(C)=O)CC(O)C3)cn2)cc1 (centres undefined)	?	?	-3%	40µM*	-6%
O=C(NCc1ccc(F)c(F)c1)c1ccc2nnc(-c3cccc(C(F)(F)F)c3)n2c1	32µM*	25µM*	/	/	i
CC(=O)N1CCC(C2CCN(Cc3ccccc3C)C2)CC1 (centres undefined)	-23%	-18%	9%	i	3%
COc1ccccc1CC(=O)N1CCCc2ncc(C(=O)Nc3ccc4[nH]ccc4c3)cc21	?	?	-3%[70.6 µM]	?	-9%[88.5 µM]
O=C(Cc1cccc(F)c1)NCCn1ccn2nc(-c3ccc(F)cc3)cc2c1=O	?	-22%	-16%	?	i
COC(=O)c1ccc2nc(C[C@@H]3C[C@@H](C(C)C)[C@H](CNC4CCN(C)CC4)C=C3C)[nH]c2c1	22µM*	25µM*	-13%	i	i
COc1ccc(CNC(=O)C[C@@H]2C[C@H]3O[C@H](CNC4CCNCC4)[C@@H](O)[C@H]3O2)cc1	i	2%[174 µM]	1%[70.6 µM]	i	-7%[88.5 µM]
Cc1ccc(C)c(Cn2ccn3nc4c(c3c2=O)CCCC4)c1	40µM*	?	-1%	i	i
O=C(NCc1cccs1)c1ccc2nnc(-c3ccoc3)n2c1	-2%	?	/	/	i
CN(C)c1ncc2c(n1)C(C)(C(=O)Nc1ccncc1)CCC2 (centres undefined)	?	10µM*	-2%[70.6 µM]	i	-6%[88.5 µM]
COC(=O)[C@@H]1Cc2c([nH]c3ccccc23)[C@H]2C[C@@H](NCc3cccnc3)C[C@@H](c3ccc(F)cc3)N21	22µM*	20µM*	-3%	i	3%
Cc1noc2c(-c3cccnc3NC3CCN(C)CC3)cc(-c3ccccc3)nc12	63µM*	32µM*	2%[70.6 µM]	i	i
COC1CCCN(c2cc(-c3ccc(Cl)cc3)nc3c(C)noc23)C1 (centres undefined)	56µM*	?	1%[70.6 µM]	i	-12%[88.5 µM]
Clc1ccccc1C1(c2ccnc(CC3CC3)n2)CCNCC1	?	79µM*	-2%	i	-7%
Cn1ncc2c(C(=O)N3CCN(Cc4ccccc4)CC3)cc(-c3ccc(Cl)cc3)nc21	40µM*	?	/	/	4%
COc1ccc(CNC(=O)C[C@@H]2CCNC[C@@H]2Cc2cc(C(C)(C)C)on2)cc1	?	-27%[138 µM]	-2%[70.6 µM]	i	0%[88.5 µM]
SMILES	HEK cytotox	NIH3T3 tox	hNpr1 antagonist	FLuc inh	GPT2 inhibitor
CC1(COc2cccnc2)COc2ccc(C(=O)NCCOc3ccccc3)cc2N1 (centres undefined)	?	?	8.9µM*	?	1%[88.5 µM]
O=C1NC(=NC2CCCC2)C2(CCCN(Cc3ccc(F)cc3)C2)N1c1cc(F)cc(F)c1 (centres undefined)	?	?	/	/	i
O=C(c1cnccn1)N1CC[C@H](c2nc3ccccc3o2)C1	-3%[172 µM]	5%[174 µM]	6%[70.6 µM]	i	-3%[88.5 µM]
CCC(C)(C)C(=O)N1CCC2(CC1)CC(N(Cc1ccc(F)cc1)C1CC1)CCO2 (centres undefined)	45µM*	?	-8%	i	i
Cc1[nH]nc2c1C(c1cccc(Cl)c1)C(C#N)=C(N)O2 (centres undefined)	?	?	-4%	i	?
O=[S+]1([O-])NC2(CCCN(Cc3ccccc3)C2)CNc2ccccc21 (centres undefined)	?	-21%	9%	i	-4%
O=C(NCc1ccncc1)c1nc2c(o1)CCN(CCCc1ccccc1)CC2	?	?	-16%[70.6 µM]	i	0%[88.5 µM]
O=C1Cc2c(-c3ccccc3Oc3ccccc3)n[nH]c2CN1CC1CCOCC1	-26%[172 µM]	?	-24%[70.6 µM]	i	-7%[88.5 µM]
COc1ccc(NC(=O)c2ccc3c(c2)OCCN(c2ccccc2)C3)cn1	?	?	?	i	-20%[88.5 µM]
C#CCNC(=O)c1cc(-c2ccc(Cl)nc2)nc2c1cnn2C	?	?	/	/	-5%
O=C(NC1CCOCC1)c1ccc2c(c1)C1(CCN(CC3CC3)C1)CN2Cc1ccccc1 (centres undefined)	?	?	0%	i	-3%
COc1ccc(-c2cc(C[C@H]3CNCC[C@H]3CC(=O)NC(C)C)no2)cc1	-21%[172 µM]	-10%[174 µM]	-4%[70.6 µM]	i	-4%[88.5 µM]
Cn1ncc2c(C(=O)NCc3cccc(C(F)(F)F)c3)cc(-c3ccsc3)nc21	28µM*	?	/	/	i
O=C(Nc1cnc(-c2cccc(Cl)c2)nc1)c1ccc(F)cc1Cl	?	?	?	11µM*	2%
CC(=O)NCc1nnc2n1C(C(=O)NCCc1ccccc1)CC2 (centres undefined)	-9%	-11%	/	/	?
c1ccc(CN2CCC(Oc3cnc4c(ccn4-c4cncnc4)c3)CC2)cc1	100µM*	?	-4%[70.6 µM]	i	-10%[88.5 µM]
Cc1ccc(S(=O)(=O)N2CCCC(CCC(=O)NCc3ccccc3)C2)cc1 (centres undefined)	?	?	5%	i	0%
CN(Cc1cc(C[C@@H]2C[C@H](NC(=O)C(C)(C)C)C2(C)C)no1)c1ccccc1	89µM*	?	?	i	-7%[88.5 µM]

From PubChem BioAssay
